# Tests used:
# Experiment in all cases: DAPPL (digital affinity profiling via proximity ligation, sequencing); 10 mM Tris-HCl pH 7.5, 50 mM NaCl, 1 mM DTT, 4% glycerol, room temperature, 30 min; GST-TFs on glutathione beads, 16-mer random dsDNA library, 0.1% formaldehyde crosslink after washing; high values mean tight binding
# Conditions in all cases: protein: recombinant; tags: N-terminal GST; dsDNA, one strand shown
# [1] = target: T1, ELK1 (Homo sapiens, UniProt P19419 1-428)
# T1 sequence: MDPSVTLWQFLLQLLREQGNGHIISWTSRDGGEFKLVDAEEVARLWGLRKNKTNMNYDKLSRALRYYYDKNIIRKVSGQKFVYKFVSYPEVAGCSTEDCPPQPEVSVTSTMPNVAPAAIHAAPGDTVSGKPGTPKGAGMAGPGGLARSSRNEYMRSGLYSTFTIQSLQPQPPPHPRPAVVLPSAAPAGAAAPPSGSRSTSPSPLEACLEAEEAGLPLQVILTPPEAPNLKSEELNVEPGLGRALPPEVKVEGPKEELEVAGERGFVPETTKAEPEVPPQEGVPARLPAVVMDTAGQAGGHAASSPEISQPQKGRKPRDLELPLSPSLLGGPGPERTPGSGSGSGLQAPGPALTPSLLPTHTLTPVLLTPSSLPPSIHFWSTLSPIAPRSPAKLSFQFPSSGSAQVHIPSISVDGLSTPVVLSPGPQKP
# Summary of the method: (§1)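 Pools were built from human transcription factors expressed in yeast as GST fusions, captured on glutathione beads and DNA-barcoded, along with a tag-only sample. Incubation with 200 nmole of a 16-mer random double-stranded DNA library lasted 30 min at room temperature in Tris/NaCl/DTT/glycerol buffer, and was followed by washing, 0.1% formaldehyde crosslinking, proximity ligation, PCR amplification and Illumina NextSeq500 sequencing. Binding signal is the quotient of each hexamer's read frequency for a factor and its frequency for the tag-only sample.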
# [2] = target: SPIB (Homo sapiens, UniProt Q01892 1-262)
# Summary of the method: as §1
# [3] = target: ETV5 (Homo sapiens, UniProt P41161 1-510)
# Summary of the method: as §1
# [4] = target: ELF4 (Homo sapiens, UniProt Q99607 1-663)
# Summary of the method: as §1
# [5] = target: T2, ELK4 (Homo sapiens, UniProt P28324-2 1-405)
# T2 sequence: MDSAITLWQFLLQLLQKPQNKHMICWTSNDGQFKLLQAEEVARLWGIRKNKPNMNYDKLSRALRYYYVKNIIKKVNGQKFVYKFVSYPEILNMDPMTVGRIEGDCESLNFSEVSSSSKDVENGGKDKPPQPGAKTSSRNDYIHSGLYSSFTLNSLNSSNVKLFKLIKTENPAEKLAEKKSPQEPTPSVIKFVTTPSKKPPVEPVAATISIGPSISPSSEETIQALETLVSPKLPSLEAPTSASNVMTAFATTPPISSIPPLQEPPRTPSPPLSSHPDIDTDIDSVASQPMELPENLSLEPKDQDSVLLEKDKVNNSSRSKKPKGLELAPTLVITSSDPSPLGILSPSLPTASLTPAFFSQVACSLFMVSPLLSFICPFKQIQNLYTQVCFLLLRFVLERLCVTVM
# Summary of the method: as §1
# [6] = target: T3, ETV2 (Homo sapiens, UniProt O00321 1-342)
# T3 sequence: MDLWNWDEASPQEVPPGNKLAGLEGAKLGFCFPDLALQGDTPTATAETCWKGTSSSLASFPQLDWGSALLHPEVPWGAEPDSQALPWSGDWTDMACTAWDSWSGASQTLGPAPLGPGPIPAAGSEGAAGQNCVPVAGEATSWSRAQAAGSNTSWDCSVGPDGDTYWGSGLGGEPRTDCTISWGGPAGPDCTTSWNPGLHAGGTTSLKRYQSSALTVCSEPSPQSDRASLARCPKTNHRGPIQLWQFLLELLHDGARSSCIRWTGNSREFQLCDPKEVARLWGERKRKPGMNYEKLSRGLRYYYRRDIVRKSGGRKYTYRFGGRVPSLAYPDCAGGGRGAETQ
# Summary of the method: as §1
# [7] = target: T4, ERF (Homo sapiens, UniProt P50548 1-548)
# T4 sequence: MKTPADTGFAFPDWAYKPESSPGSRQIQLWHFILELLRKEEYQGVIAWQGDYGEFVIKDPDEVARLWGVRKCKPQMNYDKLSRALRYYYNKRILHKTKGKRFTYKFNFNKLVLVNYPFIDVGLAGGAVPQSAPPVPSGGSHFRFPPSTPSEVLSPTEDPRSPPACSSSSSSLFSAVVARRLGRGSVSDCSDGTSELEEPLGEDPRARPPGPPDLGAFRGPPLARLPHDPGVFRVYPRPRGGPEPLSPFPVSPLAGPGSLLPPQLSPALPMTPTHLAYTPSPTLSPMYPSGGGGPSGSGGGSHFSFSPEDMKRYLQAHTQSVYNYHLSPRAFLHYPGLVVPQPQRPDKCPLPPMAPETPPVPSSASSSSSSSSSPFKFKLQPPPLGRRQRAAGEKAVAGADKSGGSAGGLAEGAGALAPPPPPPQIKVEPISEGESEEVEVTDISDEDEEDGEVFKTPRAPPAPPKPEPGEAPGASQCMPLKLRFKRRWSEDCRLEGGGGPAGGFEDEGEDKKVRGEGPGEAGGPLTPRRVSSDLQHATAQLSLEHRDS
# Summary of the method: as §1
# [8] = target: T5, ETS2 (Homo sapiens, UniProt P15036 1-469)
# T5 sequence: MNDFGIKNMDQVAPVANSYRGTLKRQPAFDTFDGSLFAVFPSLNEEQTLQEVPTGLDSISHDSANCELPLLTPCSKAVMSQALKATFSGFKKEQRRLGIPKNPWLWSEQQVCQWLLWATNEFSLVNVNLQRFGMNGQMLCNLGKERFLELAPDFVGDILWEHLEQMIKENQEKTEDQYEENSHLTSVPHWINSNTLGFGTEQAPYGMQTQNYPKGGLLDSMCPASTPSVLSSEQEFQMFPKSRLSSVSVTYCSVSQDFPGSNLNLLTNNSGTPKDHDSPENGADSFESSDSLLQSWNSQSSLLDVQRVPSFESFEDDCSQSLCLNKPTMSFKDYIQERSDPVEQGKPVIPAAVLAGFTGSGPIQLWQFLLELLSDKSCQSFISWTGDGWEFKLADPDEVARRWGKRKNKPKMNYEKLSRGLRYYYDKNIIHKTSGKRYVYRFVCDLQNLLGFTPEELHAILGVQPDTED
# Summary of the method: as §1
# [9] = target: T6, ETV3 (Homo sapiens, UniProt P41162-2 1-143)
# T6 sequence: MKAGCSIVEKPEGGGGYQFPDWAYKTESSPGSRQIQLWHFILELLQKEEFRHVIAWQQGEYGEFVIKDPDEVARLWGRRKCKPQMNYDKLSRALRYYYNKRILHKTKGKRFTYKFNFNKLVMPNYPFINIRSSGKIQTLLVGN
# Summary of the method: as §1
# [10] = target: ETV6 (Homo sapiens, UniProt P41212 1-452)
# Summary of the method: as §1
# Chain of ETV5 (P41161 whole entry): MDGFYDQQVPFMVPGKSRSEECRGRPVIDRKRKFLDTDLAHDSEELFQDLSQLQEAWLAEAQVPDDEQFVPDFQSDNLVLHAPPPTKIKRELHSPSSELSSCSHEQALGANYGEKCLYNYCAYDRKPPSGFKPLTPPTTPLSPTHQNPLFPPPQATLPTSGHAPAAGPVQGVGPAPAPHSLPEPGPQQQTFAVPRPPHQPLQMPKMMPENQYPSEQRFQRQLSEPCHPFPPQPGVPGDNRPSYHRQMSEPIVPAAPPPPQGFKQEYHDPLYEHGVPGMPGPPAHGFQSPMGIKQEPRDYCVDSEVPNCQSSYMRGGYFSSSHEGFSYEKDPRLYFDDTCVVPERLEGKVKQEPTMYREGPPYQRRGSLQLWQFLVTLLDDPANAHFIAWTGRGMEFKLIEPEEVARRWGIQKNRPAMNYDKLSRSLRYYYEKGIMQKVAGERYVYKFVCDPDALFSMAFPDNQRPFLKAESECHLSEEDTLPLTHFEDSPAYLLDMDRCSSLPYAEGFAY
# Chain of SPIB (Q01892 whole entry): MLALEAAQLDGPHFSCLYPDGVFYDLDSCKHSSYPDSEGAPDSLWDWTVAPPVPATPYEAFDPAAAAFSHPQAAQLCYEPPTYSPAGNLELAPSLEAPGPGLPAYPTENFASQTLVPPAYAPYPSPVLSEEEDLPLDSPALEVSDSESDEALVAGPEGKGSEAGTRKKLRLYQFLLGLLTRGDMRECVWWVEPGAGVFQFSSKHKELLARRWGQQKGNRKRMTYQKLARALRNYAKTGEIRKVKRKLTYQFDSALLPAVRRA
# Chain of ELF4 (Q99607 whole entry): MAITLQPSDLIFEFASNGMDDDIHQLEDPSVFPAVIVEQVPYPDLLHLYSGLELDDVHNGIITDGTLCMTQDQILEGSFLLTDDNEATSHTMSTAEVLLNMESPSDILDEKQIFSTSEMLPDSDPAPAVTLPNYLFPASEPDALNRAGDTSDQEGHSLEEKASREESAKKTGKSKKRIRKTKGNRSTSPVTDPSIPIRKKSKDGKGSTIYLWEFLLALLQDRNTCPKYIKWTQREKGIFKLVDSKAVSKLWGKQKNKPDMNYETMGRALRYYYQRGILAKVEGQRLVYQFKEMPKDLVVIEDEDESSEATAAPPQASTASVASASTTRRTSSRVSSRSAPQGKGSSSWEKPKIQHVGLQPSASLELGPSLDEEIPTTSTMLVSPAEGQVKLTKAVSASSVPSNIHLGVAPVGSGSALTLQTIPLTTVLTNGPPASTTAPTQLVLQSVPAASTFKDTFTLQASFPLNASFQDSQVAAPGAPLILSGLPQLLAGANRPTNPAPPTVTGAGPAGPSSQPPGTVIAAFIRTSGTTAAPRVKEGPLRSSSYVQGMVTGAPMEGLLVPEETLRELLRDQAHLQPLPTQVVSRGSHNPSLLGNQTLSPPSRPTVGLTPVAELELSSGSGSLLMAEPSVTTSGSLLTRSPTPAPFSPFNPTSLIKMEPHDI
# Chain of ETV6 (P41212 whole entry): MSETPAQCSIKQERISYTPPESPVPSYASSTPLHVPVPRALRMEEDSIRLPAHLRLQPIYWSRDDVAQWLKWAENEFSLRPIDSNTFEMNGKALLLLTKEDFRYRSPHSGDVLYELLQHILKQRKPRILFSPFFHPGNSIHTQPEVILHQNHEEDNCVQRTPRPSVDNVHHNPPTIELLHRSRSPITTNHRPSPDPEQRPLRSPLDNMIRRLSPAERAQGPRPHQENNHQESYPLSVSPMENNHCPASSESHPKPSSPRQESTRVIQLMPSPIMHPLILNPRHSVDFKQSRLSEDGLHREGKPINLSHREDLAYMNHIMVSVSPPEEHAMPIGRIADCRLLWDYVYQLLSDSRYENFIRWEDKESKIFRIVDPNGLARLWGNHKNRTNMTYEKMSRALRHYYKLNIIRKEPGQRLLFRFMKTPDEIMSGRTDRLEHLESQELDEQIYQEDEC
sequence,measurement,setting,value
TGTGCG,binding signal,[1],"1.08 fold enrichment (6-mer frequency, TF over GST control)"
same,binding signal,[2],"1.01 fold enrichment (6-mer frequency, TF over GST control)"
same,binding signal,[3],"1.04 fold enrichment (6-mer frequency, TF over GST control)"
same,binding signal,[4],"1.01 fold enrichment (6-mer frequency, TF over GST control)"
same,binding signal,[5],"1.14 fold enrichment (6-mer frequency, TF over GST control)"
same,binding signal,[6],"1.2 fold enrichment (6-mer frequency, TF over GST control)"
same,binding signal,[7],"1.06 fold enrichment (6-mer frequency, TF over GST control)"
same,binding signal,[8],"1.05 fold enrichment (6-mer frequency, TF over GST control)"
same,binding signal,[9],"1.04 fold enrichment (6-mer frequency, TF over GST control)"
same,binding signal,[10],"1.06 fold enrichment (6-mer frequency, TF over GST control)"
